Test results as given in PubChem BioAssay.
Active and inactive are the calls of the source.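 How the source made its calls, unless noted: active means fluorescence slope after compound addition differing from the mean of all screened samples at 99.7% confidence, in either direction; inactive means the rest.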

Key:
[1] = inhibitors of TNFa-induced NFkB p65 translocation, primary screen, imaging, HUVEC, MLSMR starter and 10KST1 sets (AID 438;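 active means inhibition above 20% together with a positive visual image hit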;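 further: compound added about 3h40 before a 20 min TNFalpha stimulation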;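 on inhibition: signal is the nuclear over cytoplasmic p65 intensity ratio per well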); details: HUVEC TNFa-induced p65 nuclear translocation; cell count: measured here: nuclei count (cytotoxicity indicator), at 2.08 µM; inhibition: at 2 µM, stronger effect = higher value, 0% TNFa-plus-vehicle, 100% no-TNFa wells
[2] = reduction of polyQ htt aggregates in cells – imaging, exon1htt(103Q)mCFP cells, high-content imaging, primary screen (AID 483;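 active means visual image review flags a hit and inhibition of aggregation exceeds 20%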;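 further: compound exposure lasted 3 days before fixation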;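 on nuclei count: percent of the per-plate median nuclei count of sample wells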); details: exon1htt(103Q)mCFP cell line, aggregate imaging, at 2 µM; inhibition of aggregation: stronger effect = higher value; nuclei count: measured here: cell count, toxicity
[3] = endothelial E-selectin expression blockers – imaging, HUVEC, immunofluorescence, MLSMR starter and 10KST1 sets, primary screen (AID 487;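 active means visually confirmed hit in the image check and inhibition above 20%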;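 on inhibition: signal is fraction of cell area covered by stained E-selectin grains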;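 on nuclei count: 100% = median nuclei count of all wells on the same plate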); details: HUVEC TNFalpha-induced E-selectin immunofluorescence imaging, at 2 µM; inhibition: stronger effect = higher value; nuclei count: measured here: cell number, toxicity
[4] = target: Voltage-gated potassium channel subunit beta-2 (Rattus norvegicus) (UniProt P62483); assay: inhibitors of rat Kvbeta2 reductase activity – biochemical, NADPH fluorescence, primary screen (AID 622;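 active means fluorescence slope higher than the sample average by over 3 SD, cut at about -0.22 in these data, passing the limit was not always enough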;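 further: slope of raw intensity against log time taken from 70 to 1610 s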); details: recombinant KvBeta, 4-cyanobenzaldehyde reduction, at 10 µM, stronger effect = higher value
Voltage-gated potassium channel subunit beta-2 (Rattus norvegicus), sequence (P62483 whole entry, looked up): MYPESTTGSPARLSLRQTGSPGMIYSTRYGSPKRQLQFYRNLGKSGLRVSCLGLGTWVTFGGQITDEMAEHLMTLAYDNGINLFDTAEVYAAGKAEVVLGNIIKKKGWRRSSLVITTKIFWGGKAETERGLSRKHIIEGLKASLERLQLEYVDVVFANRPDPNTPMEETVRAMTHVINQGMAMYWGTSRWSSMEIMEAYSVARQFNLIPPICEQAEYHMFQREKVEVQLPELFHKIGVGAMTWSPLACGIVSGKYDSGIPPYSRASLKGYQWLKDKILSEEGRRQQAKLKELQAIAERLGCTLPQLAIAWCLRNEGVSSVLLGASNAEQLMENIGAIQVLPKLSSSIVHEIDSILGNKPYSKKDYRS

[5] = target: Voltage-gated potassium channel subunit beta-2 (Rattus norvegicus) (UniProt P62483); assay: enhancers of rat Kvbeta2 NADPH turnover – biochemical, NADPH fluorescence, primary screen (AID 623;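 active means NADPH fluorescence slope more negative than the mean of all samples by about 3 SD, 99.7% confidence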;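 further: fluorescence intensity change per second fitted from 20 to 320 s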); details: Recombinant KvBeta, NADPH fluorescence decrease slope, 10 min; at 10 µM; stronger effect = lower value
[6] = target: Alpha-2C adrenergic receptor (Homo sapiens) (UniProt P18825); assay: compounds altering alpha2C-coupled GIRK flux – cell-based, HEK293 alpha2C/GIRK1/2, thallium flux, primary screen (AID 624); details: thallium flux BTC fluorescence, at 10 µM, actives lie on both sides;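 further: slope of fluorescence ratio to pre-addition baseline per second over 15 to 24 s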
Alpha-2C adrenergic receptor (Homo sapiens), sequence (P18825 whole entry, looked up): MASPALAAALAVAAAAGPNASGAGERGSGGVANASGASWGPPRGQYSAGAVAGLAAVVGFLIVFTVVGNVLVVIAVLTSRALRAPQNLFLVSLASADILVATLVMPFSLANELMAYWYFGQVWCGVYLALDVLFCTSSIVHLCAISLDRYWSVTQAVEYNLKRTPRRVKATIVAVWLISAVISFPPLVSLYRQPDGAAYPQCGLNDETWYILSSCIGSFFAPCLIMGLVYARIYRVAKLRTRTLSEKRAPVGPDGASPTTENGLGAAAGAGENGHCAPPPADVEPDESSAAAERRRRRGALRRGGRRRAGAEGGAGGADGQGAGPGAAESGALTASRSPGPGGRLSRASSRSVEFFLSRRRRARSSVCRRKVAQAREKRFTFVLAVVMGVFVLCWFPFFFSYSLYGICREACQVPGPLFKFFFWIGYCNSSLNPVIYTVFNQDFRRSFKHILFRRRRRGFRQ

[7] = blockers of RIG-like receptor reporter activation – cell-based, Sendai virus stimulus, luciferase, 10K MLSCN set, TLR/RLR signaling modifier project, primary screen (AID 602276;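 active means inhibition at or above 50% at 10 µM; inactive means inhibition below 50%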;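 further: firefly luciferase from ISG56 promoter only with Renilla not read in this screen; 0% = Sendai virus plus DMSO and 100% = medium plus DMSO without virus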); details: HEK293 RL24 IRF3 luciferase reporter, at 10 µM, stronger effect = higher value
[8] = TLR3 IRF3 reporter activation blockers – cell-based, poly I:C stimulus, luciferase, 10K MLSCN set, primary screen (AID 602277;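 active means inhibition of the reporter signal at or above 50%; inactive means inhibition below 50%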); details: HEK293-TLR3 RL24 IRF3 luciferase reporter, at 10 µM, stronger effect = higher value

Compound | cell count [1] | inhibition [1] | inhibition of aggregation [2] | nuclei count [2] [%] | inhibition [3] | nuclei count [3] [%] | fluorescence slope [4] | NADPH fluorescence slope [5] | slope [6] | inhibition [7] | inhibition [8]
CCC(C)(C(=O)NC1CCCC1)N(Cc1cccs1)C(C)=O (stereo not drawn) | 472 | 6.2% (inactive) | -9.4% (inactive) | 115 | -15% (inactive) | 93.8 | -0.491 (inactive) | -1.6e-05 (inactive) | 0.00646 (inactive) | 14.8% (inactive) | 24.4% (inactive)
CCOc1ccc(NC(=O)c2ccccc2O)cc1 | 558 | -1.7% (inactive) | 9.7% (inactive) | 71.8 | -114% (inactive) | 96.2 | -0.622 (inactive) | -2e-05 (inactive) | 0.00439 (inactive) | -59.1% (inactive) | -110% (inactive)
COc1ccc(OC)c(C(=O)COC(=O)c2cc(C)oc2C)c1 | 747 | -9.6% (inactive) | 38.1% (inactive) | 103 | -2.3% (inactive) | 114 | -0.361 (inactive) | 2.4e-05 (inactive) | 0.00558 (inactive) | 6.43% (inactive) | -0.082% (inactive)
CCOCCCNC(=O)C1CCN(S(=O)(=O)N(CC(C)C)CC(C)C)CC1 | 689 | -5.1% (inactive) | 17.3% (inactive) | 79.1 | -91.6% (inactive) | 100 | -0.503 (inactive) | -5.5e-05 (inactive) | 0.00467 (inactive) | 16.6% (inactive) | 19.9% (inactive)
COc1ccc(S(=O)(=O)n2nc(OC(=O)c3ccc(C)cc3)cc2N)cc1 | 566 | -19.6% (inactive) | -9.1% (inactive) | 106 | -31% (inactive) | 144 | -0.337 (inactive) | -1.2e-06 (inactive) | 0.00323 (inactive) | 14% (inactive) | 19.2% (inactive)
CCc1cc(=O)n2[nH]c(C)c(-c3ccccc3OC)c2n1 | 595 | 2.8% (inactive) | 42.7% (inactive) | 64.6 | -38.4% (inactive) | 96.2 | -0.592 (inactive) | -2.9e-05 (inactive) | 0.00657 (inactive) | 4.14% (inactive) | 16.3% (inactive)
CN(C(=O)c1ccccn1)c1nnc(-c2cccnc2)s1 | 622 | -8.7% (inactive) | 11.2% (inactive) | 93.2 | -52.7% (inactive) | 106 | -0.489 (inactive) | -5.1e-05 (inactive) | 0.0044 (inactive) | 0.693% (inactive) | -16.2% (inactive)
O=C(NCC1CCCO1)C1CCN(c2ccc(S(=O)(=O)N3CCCC3)cc2)CC1 (stereo not drawn) | 446 | 8.5% (inactive) | -5.9% (inactive) | 103 | -38.5% (inactive) | 108 | -0.434 (inactive) | -3.3e-05 (inactive) | 0.0046 (inactive) | 5.23% (inactive) | 21.3% (inactive)
Cc1cc(NC(=O)CSc2nc3c(c(=O)n2Cc2ccccc2)SC(C)C3)no1 (stereo not drawn) | 554 | 8% (inactive) | -16.2% (inactive) | 77.3 | 15.8% (inactive) | 86.8 | -0.417 (inactive) | -6.8e-05 (inactive) | 0.00456 (inactive) | -14.3% (inactive) | -5.37% (inactive)
O=S(=O)(NCC1CCCO1)c1ccc2c(c1)OCCO2 (stereo not drawn) | 311 | -5.5% (inactive) | -1% (inactive) | 122 | -67.1% (inactive) | 120 | -0.469 (inactive) | -9.9e-06 (inactive) | 0.00518 (inactive) | 6.84% (inactive) | 7.25% (inactive)
Cc1cc(C)cc(OCC(=O)NC2=NCCS2)c1 | 311 | -11.8% (inactive) | 2.3% (inactive) | 165 | -76% (inactive) | 115 | -0.573 (inactive) | 1.2e-05 (inactive) | 0.00659 (inactive) | -3.94% (inactive) | -24% (inactive)
CCc1c(C(=O)N2CCOCC2)csc1C | 295 | -3.7% (inactive) | -15% (inactive) | 104 | -4.5% (inactive) | 104 | -0.409 (inactive) | -7.3e-05 (inactive) | 0.00413 (inactive) | -0.247% (inactive) | -13.5% (inactive)
COc1ccc2nc(SCC(=O)NC(C)C)[nH]c2c1 | 626 | 1.4% (inactive) | -0.8% (inactive) | 104 | -35.2% (inactive) | 107 | -0.478 (inactive) | 5.9e-05 (inactive) | 0.0062 (inactive) | -7.68% (inactive) | -5% (inactive)
CCN(C(=O)CCc1nc(-c2ccccc2F)no1)c1cc(OC)ccc1OC | 403 | 6.7% (inactive) | -4.7% (inactive) | 110 | -20.9% (inactive) | 115 | -0.425 (inactive) | 1.9e-05 (inactive) | 0.00445 (inactive) | -11.3% (inactive) | -31% (inactive)
CCC(C)NC(=O)c1cc(CC(C)C)on1 (stereo not drawn) | 880 | 3.5% (inactive) | 21.8% (inactive) | 80.5 | -78.2% (inactive) | 127 | -0.61 (inactive) | -1.9e-05 (inactive) | 0.00602 (inactive) | -59.4% (inactive) | -111% (inactive)
CC1CCN(C(=O)CSCC(=O)Nc2nc(-c3cccs3)cs2)CC1 | 734 | -3.4% (inactive) | 17.8% (inactive) | 94.3 | -38.7% (inactive) | 114 | -0.495 (inactive) | -1.9e-05 (inactive) | 0.00893 (inactive) | 4.81% (inactive) | -0.513% (inactive)
c1ccc(CN2CCN(CCCNc3ccc4nnc(-c5ccccc5)n4n3)CC2)cc1 | 485 | -5.5% (inactive) | 13.8% (inactive) | 10.8 | -67.5% (inactive) | 102 | -0.63 (inactive) | -1.7e-05 (inactive) | 0.00645 (inactive) | -3.46% (inactive) | -17.8% (inactive)
CCOC(=O)c1ccc(NS(=O)(=O)c2cccc3nsnc23)cc1 | 387 | -6.2% (inactive) | 18.9% (inactive) | 83.1 | -63.9% (inactive) | 104 | -0.409 (inactive) | 4.3e-05 (inactive) | 0.00792 (inactive) | -5.26% (inactive) | 0.648% (inactive)
CCOCCCNC(=O)Cn1ncc2c(=O)oc3ccccc3c21 | 651 | -13.4% (inactive) | -20.1% (inactive) | 98.5 | -32.1% (inactive) | 104 | -0.586 (inactive) | -1.8e-05 (inactive) | 0.00598 (inactive) | 5.54% (inactive) | 30.9% (inactive)
Cc1ccnc(SCCn2c(N3CCCCC3)nc3c2c(=O)n(C)c(=O)n3C)n1 | 249 | 4.4% (inactive) | -9.4% (inactive) | 93.5 | -49.1% (inactive) | 107 | -0.319 (inactive) | 1.8e-05 (inactive) | 0.00339 (inactive) | 10.1% (inactive) | 36.5% (inactive)
O=C(O)c1ccc(-c2ccc(O)c(F)c2)cc1 | 677 | 1.3% (inactive) | 11% (inactive) | 89.9 | -11.2% (inactive) | 104 | -0.59 (inactive) | -4.3e-05 (inactive) | 0.0076 (inactive) | -3.64% (inactive) | 17.3% (inactive)
CCN1CCCC1CNC(=O)CS(=O)(=O)Cc1nc(-c2ccccc2C)oc1C (stereo not drawn) | 834 | -0.6% (inactive) | 3.2% (inactive) | 104 | -87.9% (inactive) | 126 | -0.511 (inactive) | -3e-05 (inactive) | 0.00452 (inactive) | 5.3% (inactive) | 46.5% (inactive)
COc1ccccc1NC(=O)CSc1nnnn1-c1ccc2c(c1)OCO2 | 349 | -9.4% (inactive) | 21.1% (inactive) | 88.6 | -122% (inactive) | 104 | -0.487 (inactive) | 3.9e-05 (inactive) | 0.00668 (inactive) | 12.2% (inactive) | 26.1% (inactive)
Cc1cccc(N2C(=O)CC(Sc3nc(C)c4c(n3)CCCC4)C2=O)c1 (stereo not drawn) | 603 | 3.4% (inactive) | -4.5% (inactive) | 105 | 2% (inactive) | 104 | -0.592 (inactive) | -2.5e-05 (inactive) | 0.00308 (inactive) | -11.6% (inactive) | -8.43% (inactive)
CCCCCc1c(C)nc(SCC(=O)O)[nH]c1=O | 611 | -5.4% (inactive) | 12.9% (inactive) | 97.3 | -31.8% (inactive) | 106 | -0.539 (inactive) | 3.4e-05 (inactive) | 0.00694 (inactive) | -8.6% (inactive) | -1.36% (inactive)
Cc1ccc2nc(-c3ccccn3)cc(C(=O)N3CCN(c4ncccn4)CC3)c2c1 | 367 | -5.9% (inactive) | 0% (inactive) | 107 | 6% (inactive) | 115 | -0.346 (inactive) | -5.1e-05 (inactive) | 0.00536 (inactive) | 4.96% (inactive) | 8.03% (inactive)
COc1ccc(-c2[nH]c(-c3cccc(OC)c3)nc2SCC(=O)NCc2ccco2)cc1 | 672 | 10.5% (inactive) | 5.3% (inactive) | 102 | -5.4% (inactive) | 124 | -0.484 (inactive) | -1.7e-05 (inactive) | 0.00547 (inactive) | 10.3% (inactive) | 4.41% (inactive)
COc1ccc(OCCC(=O)NCc2ccccc2)cc1 | 694 | 0.4% (inactive) | 19.2% (inactive) | 91.9 | -93.5% (inactive) | 102 | -0.509 (inactive) | 9e-06 (inactive) | 0.00495 (inactive) | 4.97% (inactive) | 7.69% (inactive)
